Measured values as given in ChEMBL document CHEMBL3988442, “University of Dundee, Small-Polar-MMV Screening Library” (2021).
In all, about 85,000 compounds went through this assay and about 440 (0.52%) showed an effect of 50% or more. This excerpt belongs to a sample that is enriched for strong results.

Assay: In vitro enzyme assay to detect hydrolysis of chlorophenol red-beta-D-[…] directly proportional to the number of Toxoplasma stably expressing beta-galactosidase
Format: functional, organism-based, Toxoplasma gondii
Parameters: scale not given: in the data most compounds retested in dose-response had high values

Compound	Percent Effect (50 µM)	Percent Effect (10 µM)
CCN1C(=O)C[C@H](CN)[C@H]1c1ccncc1	4.591%	–
CCNS(=O)(=O)c1csc(C(=O)Nc2cc(C)on2)c1	60.53%	–
CN(Cc1ccccc1)C1(C(=O)NC(C)(C)CO)Cc2ccccc2C1	–	-3.718%
Clc1ccccc1C1(c2ccnc(C3CCCC3)n2)CCNCC1	–	92.51%
CNc1ncc(C(=O)N2CCCC(Cc3ccccc3OC)C2)s1 (stereo not drawn)	–	65.23%
CCc1ccc(NC(=O)C(C)Nc2cccc3c2OCCO3)cc1 (stereo not drawn)	–	82.59%
CCC(C)N(C)CCC(=O)Nc1ccc(C(N)=O)cc1 (stereo not drawn)	-26.89%	–
CCCc1nc2c(c(C)c(C)n2Cc2ccncc2)c(N)c1CC	–	-0.599%
COc1ccc(CNC(=O)CN)cc1	-16.08%	–
c1csc(N2CCN(c3ncnc4sccc34)CC2)n1	–	15.87%
Cc1ccc(F)c(S(=O)(=O)NC[C@@H]2CCNC[C@H]2O)c1	0.2013%	–
N#Cc1cccc(CN)c1F	2.806%	–
O=C(CN1CCn2ccnc2C1)Nc1ccc(Cl)cn1	-8.564%	–
CC(=O)Nc1ccccc1CN	-1.882%	–
C1CC(C2CNC2)CCO1	67.45%	–
Cc1cc(=O)[nH]c(-n2nc(C3CC3)cc2N)n1	–	28.72%
COCC1(C(=O)N2C[C@@H](N)C[C@H]2C(=O)NC(C)C)CC1	-6.582%	–
CCNC(=O)N1CCNCC1	13.83%	–
CCCc1nc(Nc2cccc(C(N)=O)c2)c2c(n1)c(C)nn2CC	–	20.54%
Nc1cccnc1NCc1cccnc1	56.86%	–
CC(C)n1ccc(CN2C(=O)CC(C)(C)C2=O)n1	66.84%	–
Cn1nccc1CCC(=O)NCC[C@@H]1CCCN1	2.008%	–
COC(=O)c1cnc(F)cn1	53.27%	–
NCc1ccnc(OCC2CC2)c1	3.263%	–
CCN1C[C@H](NC(=O)c2snnc2C(C)C)[C@@H](OC)C1	82.91%	–

Compound	Percent Effect (50 µM)	Percent Effect (10 µM)
CCOC(=O)C1(C(C)C)CCN(C(=O)c2cn[nH]c2)C1 (stereo not drawn)	-4.733%	–
Cc1noc(CCCNC(=O)CNC(=O)c2cc3ccccc3[nH]2)n1	–	4.234%
CCCN1CCC(CNc2ncccc2F)C1 (stereo not drawn)	-12.03%	–
OC[C@@H]1CCCN1Cc1ccc(F)c2cccnc12	78.15%	–
Cc1ccc([C@]2(O)CC[C@H]3CN(Cc4cccc(Cl)c4Cl)C[C@H]32)nc1.O=C(O)CC(O)(CC(=O)O)C(=O)O	–	51.44%
CC(C)OCCOCC(O)CN(C)Cc1cccnc1 (stereo not drawn)	-1.887%	–
CCN(CC)C(=O)C(C)NC(=O)c1cc(C#N)c[nH]1 (stereo not drawn)	-1.389%	–
O=C(NCCc1cccs1)c1cc[nH]n1	7.034%	–
CNc1ncc2c(n1)CN(CCc1ccccc1)C2=O	–	-25.26%
COCc1cccc(C(=O)Nc2ccncc2)c1	-8.978%	–
CC(=O)Nc1ncc(S(=O)(=O)Nc2ccc(F)cc2)s1	–	2.51%
Cc1ccc(OCCNC(=O)CN2CSCC2=O)cc1	-3.002%	–
CCC(C)NCCOC (stereo not drawn)	-11.32%	–
C=C(C)CNc1nc2nonc2nc1NCCOC	14.38%	–
Cc1cc(C)n(CC(=O)N2CC(C)OCC2(C)C)n1 (stereo not drawn)	5.036%	–
CCOc1ccc(S(=O)(=O)N(C)Cc2cnn(CC)c2)cc1	–	22.15%
O=C(NC1CCCc2[nH]c(=O)ccc21)c1cc(Br)c[nH]1 (stereo not drawn)	33.46%	–
CN(CC(=O)N1CCOCC1)Cc1cc(Br)cs1	6.245%	–
c1cc(-c2cnccn2)cc(-c2ccn(CCCN3CCCCC3)n2)c1	–	-3.188%
CC(C)(C)OC(=O)N(CCNS(=O)(=O)N1CCOCC1)C1CC1	–	-6.418%
CNCc1ccc(N(C)C)nc1	-20.16%	–
CCCC(O)CNS(=O)(=O)c1cc(F)cc(F)c1 (stereo not drawn)	-5.662%	–
CC(CCO)CNS(=O)(=O)c1ccccc1F (stereo not drawn)	13.76%	–
CN(Cc1noc(C2CC2)n1)C1CCN(Cc2ccc(F)c(F)c2)C1 (stereo not drawn)	–	1.098%
COCC(C)(CCO)NCc1c(C)noc1C (stereo not drawn)	-23.44%	–

Compound	Percent Effect (50 µM)	Percent Effect (10 µM)
O=C(N1CCOCC1)[C@@]12CCO[C@@H]1CCN(C1CCCCC1)C2.O=C(O)C(F)(F)F	–	-8.917%
CC(=O)Nc1ncc(Br)s1	8.521%	–
CCn1nc(C)c(NC(=O)c2cc(NC(=O)C(C)C)n(C)n2)c1C	–	1.116%
CC(=O)Nc1ncc(S(=O)(=O)Nc2ccc(F)cc2F)s1	–	-1.674%
O=C1CCc2ccccc2N1Cc1ncccn1	0.3291%	–
O=C(NC1CCCSC1)N[C@H](CO)Cc1ccccc1 (stereo partly drawn)	1.879%	–
CCOc1ccc(Cl)cc1C(N)=O	-6.805%	–
CC[C@H](C)[C@H](N)C(=O)NCCc1noc(CO)n1	11.28%	–
Cc1ccc(C(CCNCCN(C)C)C2CCOC(C)(C)C2)cc1.O=C(O)C(=O)O (stereo not drawn)	–	5.223%
COCCN(CCC#N)S(=O)(=O)c1ncn(C)c1Cl	2.241%	–
CNC1CCN(c2cc(OC)cc(OC)c2)C1 (stereo not drawn)	-16.53%	–
CCC(C)(NCc1cc(F)ccc1F)C(N)=O (stereo not drawn)	-22.31%	–
CC(C)(C)OC(=O)NCCCOC1CCNCC1	10.6%	–
COc1ccc(CN)nc1	5.444%	–
Cn1nnnc1SCCNC(=O)c1cc(Cl)ccc1F	98.81%	–
COc1ccc(N2Cc3nc(N)ncc3C2=O)cc1Cl	–	-32.44%
COc1ccc(N2Cc3nc(N4CCCC4)ncc3C2=O)cc1Cl	–	-14.31%
NS(=O)(=O)CC1CCN(C(=O)Nc2ccccc2)CC1	13.92%	–
CCN(C)C(=O)CNc1ccccc1S(=O)(=O)CC	-2.619%	–
COCCN(CC(=O)N(C)C)c1ncccn1	1.212%	–
c1cn(C2CCNC2)nn1 (stereo not drawn)	-13.42%	–
O=C(N1CCOCC1)[C@@]12CCO[C@@H]1CCN(C1CCOCC1)C2.O=C(O)C(F)(F)F	–	86.48%
CSc1ccc(CN2C[C@@H]3CC[C@@](O)(c4ccc(C)cn4)[C@@H]3C2)cc1	–	14.14%
